# Bim-Mcl-1: inhibitors of Bim-Mcl-1 interaction, human. inhibition, % at 10 µM. 190,000 compounds, 0.1% hits. Q07820. Bead-based flow cytometry, Bim peptide-Mcl-1 binding; in the data active means inhibition above about 40%;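 further: 0% = no compound tracer wells and 100% = peptide blocker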
# Mcl1-Noxa inh: Mcl-1/Noxa interaction inhibition; Q07820; TR-FRET Mcl-1/Noxa peptide binding, 2 h; inhibition, % at 21.7 µM; 220,000 compounds, 1.5% hits; AID 1022;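 active means compounds that cut the protein-peptide binding signal by more than 50% relative to plate controls in a single-dose test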;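 further: His-tagged Mcl-1 with rhodamine Noxa BH3 peptide and terbium anti-His antibody; 0% = Mcl-1 plus Noxa peptide wells and 100% = peptide-only wells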
# NCF1 inh: p47phox (human) inhibition. p47phox/p22phox peptide binding, fluorescence polarization, 2 h. P14598. inhibition, % at 24.7 µM. 220,000 compounds, 0.53% hits;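 further: 0% = p47phox with labelled peptide and 100% = labelled peptide alone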
# Target sequence (P14598 whole entry, looked up): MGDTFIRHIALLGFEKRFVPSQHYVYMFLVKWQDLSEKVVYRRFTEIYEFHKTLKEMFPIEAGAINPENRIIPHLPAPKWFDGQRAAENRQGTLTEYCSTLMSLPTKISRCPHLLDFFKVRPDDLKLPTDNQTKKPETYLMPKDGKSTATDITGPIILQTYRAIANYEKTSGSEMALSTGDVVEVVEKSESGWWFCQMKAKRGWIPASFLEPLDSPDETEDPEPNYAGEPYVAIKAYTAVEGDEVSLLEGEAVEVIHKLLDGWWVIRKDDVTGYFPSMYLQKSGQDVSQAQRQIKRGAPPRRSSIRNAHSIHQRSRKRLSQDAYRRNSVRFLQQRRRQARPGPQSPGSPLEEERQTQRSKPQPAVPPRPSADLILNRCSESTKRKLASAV
# 14-3-3 Bad inh: disrupts binding of bovine 14-3-3 zeta to phospho-Bad peptide; P63103; AID 781; 220,000 compounds, 0.71% hits; inhibition, % at 21.7 µM; TR-FRET 14-3-3zeta/Dy647-pBad peptide displacement, 1 h;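 active means inhibition above about 70%, limit read from the data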;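 further: 0% = full 14-3-3 plus peptide FRET controls and 100% = background without 14-3-3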
# eIF4E 4G PPI: eIF4E/eIF4G interaction inhibition in translation initiation; P63073+Q04637; TR-FRET eIF4E-eIF4GI(517-606) binding, 2 h; inhibition, % at 21.7 µM; 220,000 compounds, 0.37% hits; AID 782;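 further: 0% = full FRET control wells and 100% = background wells lacking eIF4GI fragment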
# Mcl1 Bid PPI: Mcl-1/Bid interaction inhibition. Q07820. TR-FRET Mcl-1/Bid-Dy647 peptide binding, 1536-well. inhibition, % at 21.7 µM. 220,000 compounds, 0.97% hits. AID 1021;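 active means compounds that cut the binding signal by more than half at the single screening dose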;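 further: His-tagged Mcl-1 with europium anti-His antibody binding Bid BH3 peptide; 0% = Mcl-1 plus peptide wells and 100% = peptide-only wells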
# Numbers without * were called inactive; x = not tested or not shown; + = active, no number; [ ] = remark or other dose. Hits are enriched below; roughly 3.4% of the tested compounds scored in any of these assays.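 How the source made its calls, unless noted: active means inhibition above about 30% (limit read from the data); inactive means the rest.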
SMILES,Bim-Mcl-1,Mcl1-Noxa inh,NCF1 inh,14-3-3 Bad inh,eIF4E 4G PPI,Mcl1 Bid PPI
CSc1ccc(NC(=O)c2cccnc2)cc1C#N,0,21,-3,4,4,44
COc1cc(/C=C(\C#N)C(=O)Nc2ccc3c(c2)OCCO3)ccc1O,x,23,-14,-1,-12,-41
Cc1cccc2sc(NC(=O)C3CCCO3)nc12 (stereo not given),0,-5,-10,7,1,3
COc1ccc(C(=O)Nc2nc3cc4c(cc3s2)OCCO4)c(OC)c1,x,28,-9,18,13,50
Cc1ccc(NC(=S)Nc2ccc(OC(F)F)c(Cl)c2)cc1F,0,16,-13,-22,1,-60
COc1ccc(/C=C(\C#N)C(=O)NCC(c2ccc(F)cc2)N2CCOCC2)cc1 (stereo not given),x,19,-8,-6,0,-15
O=C1CCCC2=C1C(c1ccco1)Nc1ccc3ccccc3c12 (stereo not given),1,99*,6,72*[fluorescence artefact?],21,60*
O=C1c2ccccc2-c2onc3c(Oc4ccccc4)cc(O)c1c23,28,59*,-12,10,7,-23
Cc1ccc(NC(=O)Cn2c(O)c(N=NC(N)=O)c3ccccc32)cc1,x,-9,-11,-6,-9,-38
COc1ccc(-c2ccc3c(n2)sc2c(=O)[nH]c(=O)[nH]c23)cc1OC,-3,84*,-50,1,2,-7
O=C(Cn1c(C(F)(F)F)nc2ccccc21)c1ccc(F)cc1,2,14,-12,-3,2,101*
C=CCN=C(NC#N)SC,x,6,-1,-4,7,10
COc1ccc(C(=O)C(OC(=O)c2ccc(C)c(NC(C)=O)c2)c2ccccc2)cc1 (stereo not given),-3,10,-3,11,10,26
CCN1C(=O)/C(=C/C=C2/Sc3ccc4ccccc4c3N2CCO)SC1=S,-6,33,-91,12,-8,3
CC(C)Nc1nc2ccccc2c(=O)[nH]1,-2,7,-4,90*,3,-7
COc1cccc(/C=N/n2c(SC)nnc2-c2ccccc2)c1O,0,51*,-14,-18,-2,-98
COc1ccc(C(C)=O)cc1COC(=O)CNC(=O)c1ccc(F)cc1,-20,5,-14,2,17,-18
O=C(Cc1ccccc1)NCC(=O)N/N=C/c1cccnc1,x,27,-6,7,7,-26
CC(C)C1=Nc2cccc3cccc(c23)N1,-6,53*,150*,38,3,-71
O=C(CCCN1C(=O)c2cccc3cccc(c23)C1=O)N1CCN(c2ccccc2O)CC1,-4,55*,-1,2,8,-22
O=C(COc1cccnc1[N+](=O)[O-])NCc1ccco1,-1,-9,3,-10,6,-49
CCSc1nnc(NC(=O)C(Cc2ccccc2)n2cccc2)s1 (stereo not given),0,28,-13,3,2,64*
COc1ccc(C(=O)NNC(=O)c2ccccn2)cc1,-2,0,0,11,9,-19
O=C(Nc1ccc(Br)cc1)Nc1ccccc1Cl,x,-18,-16,-1,0,-26
COc1ccc(-n2c(Cc3cccn3C)nnc2SCC(=O)NCc2ccc(F)cc2)cc1,-5,-24,-14,0,4,-24
SMILES,Bim-Mcl-1,Mcl1-Noxa inh,NCF1 inh,14-3-3 Bad inh,eIF4E 4G PPI,Mcl1 Bid PPI
Cc1ccc(S(=O)(=O)O/N=C2\CCCc3ccccc32)cc1,1,9,46*,36,-2,-6
Cc1cccc(N2CCN(Cc3ccoc3)CC2)c1C,0,36,-4,74*,5,22
Cc1noc(C)c1COc1ccc(CC(=O)NCc2ccccc2)cc1,4,3,-1,-5,0,-20
O=C(O)C1CCCN1c1ncccn1 (stereo not given),-1,12,78*,-9,-1,1
O=C(O)CCN1C(=O)c2ccc(NC(=O)C(c3ccccc3)c3ccccc3)cc2C1=O,x,5,-23,-1,71*,-4
Cc1csc(NC(=O)CCNC(=O)c2ccccc2Cl)n1,0,7,-9,-11,1,-4
CCC1=NN2C(=N)/C(=C\c3ccc(SCc4ccco4)o3)C(=O)N=C2S1,5,64*,-152,-1,2,-14
COC1=C/C(=C/c2c(N)n3nc(-c4ccc(C)cc4)sc3nc2=O)C=CC1=O,3,84*,-125,72*,22,27
CN(C)c1ccc(NS(=O)(=O)c2ccc(Cl)cc2)cc1,0,61*,-1,-6,0,-9
O=C(O)c1ccc(N2C(=O)CC(SC(=NCc3ccc4c(c3)OCO4)Nc3ccc(F)cc3)C2=O)cc1 (stereo not given),-2,8,-37,8,4,13
O=Nc1c(-c2cccc([N+](=O)[O-])c2)nc2ncccn12,x,55*,4,-3,12,-6
O=C(COC(=O)c1ccccc1NC(=O)C1CC1)c1ccc2c(c1)OCCO2,-3,-1,-7,71*,3,-14
COc1cccc(NC(=O)Nc2ccncc2)c1,0,9,0,-5,-2,-14
O=[N+]([O-])c1ccccc1N(CC1CO1)S(=O)(=O)c1ccccc1 (stereo not given),-1,10,3,11,4,6
O=[N+]([O-])c1cn(Cc2ccc(Cl)cc2)cn1,0,0,-5,16,2,-15
C=C(C)C(=O)Nc1cccc(C2=NOC3(C2)C[C@@H](C(N)=O)N(C(=O)c2ccc(OC)cc2)C3)c1 (stereo not given in full),x,69*,-7,40,7,-130
COCCN=c1scc(C)n1/N=C/C1CC2C=CC1C2 (stereo not given),1,-5,-10,-5,-4,-49
Cc1nn(CC(=O)Nc2ccc3c(c2)nc(CCN2CCCCC2)n3C)c(=O)c2ccccc12,-3,20,-11,-15,-3,-20
O=c1[nH]c(C(Cl)Cl)nc2sc3c(c12)CCN(Cc1ccccc1)C3,3,94*,-46,20,10,4
CCC(=O)Oc1ccc(-c2cnc3ccccc3n2)cc1,-1,x,-14,6,-10,14
COc1cc(C)ccc1OCCCCN1CC(C)OC(C)C1 (stereo not given),-2,29,-10,25,5,52*
S=C(Nc1ccccn1)NC1CCCCC1,x,-7,4,-2,94*,-59
Cc1cc(C)c2nc(N3CCCN(C(=O)c4ccco4)CC3)c(C#N)cc2c1,1,73*,-44,12,6,55*
COc1ccc2oc(=O)c(C(=O)Nc3ccccc3O)cc2c1,x,26,-38,6,-2,-9
CCN1CCN(CCCNC(=O)c2ccc(/C=C3/Sc4ccccc4N(Cc4ccccc4F)C3=O)cc2)CC1,0,32,90*,81*,19,-9
Cc1cc(/C(N)=N/OC(=O)c2ccc(Cl)cc2)no1,x,11,-3,70*,3,-29
CC(C)(C)CC(C)(C)NC(=S)NC1CCN(Cc2ccccc2)CC1,-3,-3,-8,-6,-1,92*

# Source: PubChem
